# Measured values: PubChem BioAssay (NCATS)
# Inconclusive results are not listed. Where a call stands in place of a potency, no number is given. Activity calls are given as the source filed them. Unless noted, calls come from the whole dose curve; as a rule, active = well fitted curve in the direction sought with a large enough effect; inconclusive = small, poorly fitted or top-dose-only effect, or another doubt; inactive = no such curve, though single readings can be large; an effect the other way counts as inactive or inconclusive.
# Key:
# [1] = qHTS drug screen for cell cycle checkpoint inhibitors in PARPi-resistant BRCA-mutant ovarian cancer cell lines. (AID 1963452; calls by dose curve); conditions: PEO1/OlaR viability, CellTiter-Glo luminescence, 96 h, stronger effect = lower value
# Procedure, shortened: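 PEO1, PEO4 and PEO1/OlaR ovarian cancer cells, 600 per well, exposed 96 h at 37C to a dilution series. Viability read by CellTiter-Glo luminescence, normalized to DMSO and empty wells; activity summarized as Z-AUC.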
# [2] = qHTS profiling for inhibitors of Plasmodium falciparum proliferation (AID 504749); note: nearly all actives have a fitted effect of over 60% in size; conditions: P. falciparum in erythrocytes, SYBR Green DNA, 72 h, at 28.7 µM (top of the series)
# Procedure, shortened: (§1)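 Fluorescence of SYBR Green-bound parasite DNA, read at 485/535 nm, served as the growth measure. Infected erythrocytes were cultured with compound 72 h; artemisinin (0.29 uM) and DMSO wells defined the normalization range.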
# 3D7 = assay: as above; conditions: P. falciparum in erythrocytes, SYBR Green DNA, 72 h; series mostly up to 28.7 µM
# Procedure, shortened: as §1
# 7G8 = assay: as above; conditions: P. falciparum in erythrocytes, SYBR Green DNA, 72 h; series mostly up to 28.7 µM
# Procedure, shortened: as §1
# AA1029 = assay: as above; conditions: P. falciparum in erythrocytes, SYBR Green DNA, 72 h; series mostly up to 28.7 µM
# Procedure, shortened: as §1
# AS120 = assay: as above; conditions: P. falciparum in erythrocytes, SYBR Green DNA, 72 h; series mostly up to 28.7 µM
# Procedure, shortened: as §1
# ATS189 = assay: as above; conditions: P. falciparum in erythrocytes, SYBR Green DNA, 72 h; series mostly up to 28.7 µM
# Procedure, shortened: as §1
# ATS95 = assay: as above; conditions: P. falciparum in erythrocytes, SYBR Green DNA, 72 h; series mostly up to 28.7 µM
# Procedure, shortened: as §1
# C2A = assay: as above; conditions: P. falciparum in erythrocytes, SYBR Green DNA, 72 h; series mostly up to 28.7 µM
# Procedure, shortened: as §1
# CP185 = assay: as above; conditions: P. falciparum in erythrocytes, SYBR Green DNA, 72 h; series mostly up to 28.7 µM
# Procedure, shortened: as §1
# CP191 = assay: as above; conditions: P. falciparum in erythrocytes, SYBR Green DNA, 72 h; series mostly up to 28.7 µM
# Procedure, shortened: as §1
# CP192 = assay: as above; conditions: P. falciparum in erythrocytes, SYBR Green DNA, 72 h; series mostly up to 28.7 µM
# Procedure, shortened: as §1
# CP194 = assay: as above; conditions: P. falciparum in erythrocytes, SYBR Green DNA, 72 h; series mostly up to 28.7 µM
# Procedure, shortened: as §1
# [3] = KB-3-1 P-gp reporter qHTS against the NCATS DSHEA and TCM libraries (AID 1919975)
# Procedure, shortened: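 Parental KB-3-1 human cervical adenocarcinoma cells (500 cells/well, DMEM + 10% FBS) were treated with substances for ~72 h at 37C; viability was read by CellTiter-Glo luminescence.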
# [4] = biological target: Cytochrome P450 1A2 (Homo sapiens) (UniProt P05177); assay: qHTS for inhibitors of CYPIA2 against the NCATS DSHEA and TCM libraries (AID 1919976); note: potency is the fitted concentration of half-maximal effect
# Procedure, shortened: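 Furafylline served as the plate control. Compounds met CYP1A2 and pro-luciferin substrate 15 min before NADPH regeneration solution (1x) was added; after 30-45 min at RT, P450-Glo reagent was added for 30 min and luminescence was measured.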
# [5] = qHTS Counterscreen for compound interference against the NCATS DSHEA and TCM libraries (AID 1919978); conditions: firefly luciferase detection reagent interference, luminescence
# Procedure, shortened: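 D-luciferin (1 uM final) or 100 mM potassium phosphate buffer alone was preincubated 15 min at RT with compounds (19.5 nM to 39.8 uM final). Luciferin detection reagent was then added and luminescence read after 30 min at RT.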
# [6] = Dual reporter qHTS for agonist of Pregnane X Receptor (hPXR) against the NCATS DSHEA and TCM libraries: Fluorescence readout (AID 1920058)
# Procedure, shortened: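 In this qHTS counter-read, reporter-bearing HepG2 cells in charcoal-stripped serum received substances for approximately 24 h before viability was assessed fluorometrically with CellTiter-Fluor.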
# [7] = biological target: Nuclear receptor subfamily 1 group I member 2 (Homo sapiens) (UniProt O75469); assay: Dual reporter qHTS for agonist of Pregnane X Receptor (hPXR) against the NCATS DSHEA and TCM libraries: Luminescence readout (AID 1920059)
# Procedure, shortened: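 hPXR-LucHepG2 cells in phenol red-free DMEM with 5% charcoal-stripped FBS, 2000 cells/well, attached 5 h, then exposed 24 h at 37C to compounds; rifampicin as positive agonist control (2.8 nM–92 uM). Luciferase luminescence read.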
# [8] = biological target: Nuclear receptor subfamily 1 group I member 2 (Homo sapiens) (UniProt O75469); assay: Dual reporter qHTS for antagonist of Pregnane X Receptor (hPXR) against the NCATS DSHEA and TCM libraries: Luminescence Readout (AID 1920060)
# Procedure, shortened: (§2)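 Rifampicin-stimulated (2 uM final) hPXR-luciferase HepG2 cells were treated for 24 h with DSNP/TCM substances. Viability came from CellTiter-Fluor fluorescence, reporter activity from ONE-Glo luminescence.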
# [9] = Dual reporter qHTS for antagonist of Pregnane X Receptor (hPXR) against the NCATS DSHEA and TCM libraries: Fluorescence Readout (AID 1920061)
# Procedure, shortened: as §2
# [10] = measured here: PEO1 parental Z-AUC
# Chain of Cytochrome P450 1A2 (Homo sapiens) (P05177 whole entry, looked up): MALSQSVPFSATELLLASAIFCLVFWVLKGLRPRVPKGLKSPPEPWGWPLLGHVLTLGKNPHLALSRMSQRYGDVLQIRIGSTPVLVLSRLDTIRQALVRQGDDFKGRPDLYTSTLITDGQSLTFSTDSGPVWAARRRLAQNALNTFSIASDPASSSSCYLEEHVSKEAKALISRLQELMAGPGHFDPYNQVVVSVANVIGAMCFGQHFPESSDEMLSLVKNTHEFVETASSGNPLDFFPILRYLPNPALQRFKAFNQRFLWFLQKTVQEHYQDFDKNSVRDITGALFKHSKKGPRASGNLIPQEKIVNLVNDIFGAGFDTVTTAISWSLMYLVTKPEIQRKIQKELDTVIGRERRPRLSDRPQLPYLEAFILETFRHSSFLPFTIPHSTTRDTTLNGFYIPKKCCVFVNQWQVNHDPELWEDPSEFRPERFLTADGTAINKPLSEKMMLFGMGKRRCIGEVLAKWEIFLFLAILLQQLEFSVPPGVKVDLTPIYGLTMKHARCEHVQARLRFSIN
# Chain of Nuclear receptor subfamily 1 group I member 2 (Homo sapiens) (O75469 whole entry, looked up): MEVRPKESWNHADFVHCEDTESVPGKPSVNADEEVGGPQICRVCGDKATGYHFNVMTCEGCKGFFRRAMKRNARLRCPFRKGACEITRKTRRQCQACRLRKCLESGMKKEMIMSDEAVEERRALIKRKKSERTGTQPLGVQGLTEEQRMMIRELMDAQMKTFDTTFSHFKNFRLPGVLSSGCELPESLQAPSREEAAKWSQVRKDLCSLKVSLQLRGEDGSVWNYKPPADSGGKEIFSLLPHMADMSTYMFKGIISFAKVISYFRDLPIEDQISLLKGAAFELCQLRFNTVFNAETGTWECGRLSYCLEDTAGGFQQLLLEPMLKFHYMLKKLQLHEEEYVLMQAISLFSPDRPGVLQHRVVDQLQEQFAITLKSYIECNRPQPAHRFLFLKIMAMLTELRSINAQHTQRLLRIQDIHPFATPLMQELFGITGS
structure (smiles),measurement,setting,value
NC[C@H]1O[C@H](O[C@H]2[C@H](O)[C@@H](O[C@H]3O[C@H](CO)[C@@H](O)[C@H](N)[C@H]3O)[C@H](N)C[C@@H]2N)[C@H](N)C[C@@H]1O,Z-AUC,[1],-0.784 (inactive)
same,Z-AUC,[1]; [10],-0.522
same,Z-AUC,[1]; measured here: PEO4 Z-AUC,-0.139
CO[C@H]1C[C@@H]2CC[C@@H](C)[C@@](O)(O2)C(=O)C(=O)N2CCCC[C@H]2C(=O)O[C@H]([C@H](C)C[C@@H]2CC[C@@H](OC(=O)C(C)(CO)CO)[C@H](OC)C2)CC(=O)[C@H](C)/C=C(\C)[C@@H](O)[C@@H](OC)C(=O)[C@H](C)C[C@H](C)/C=C/C=C/C=C/1C,Z-AUC,[1],-1.22 (inactive)
same,Z-AUC,[1]; [10],-1.04
same,Z-AUC,[1]; measured here: PEO4 Z-AUC,-0.64
same,"activity, negative = inhibition",[2]; parasite line A,5.02% (inactive)
same,"activity, negative = inhibition",[2]; parasite line B,6.39% (inactive)
same,Potency,3D7,inactive
same,Potency,7G8,inactive
same,Potency,AA1029,inactive
same,Potency,AS120,inactive
same,Potency,ATS189,inactive
same,Potency,ATS95,inactive
same,Potency,C2A,inactive
same,Potency,CP185,inactive
same,Potency,CP191,inactive
same,Potency,CP192,inactive
same,Potency,CP194,inactive
OCCOCCOCCO,"activity, negative = inhibition",[2]; parasite line A,16.8% (inactive)
same,"activity, negative = inhibition",[2]; parasite line B,11.6% (inactive)
same,Potency,3D7,inactive
same,Potency,7G8,inactive
same,Potency,AA1029,inactive
same,Potency,AS120,inactive
same,Potency,ATS189,inactive
same,Potency,ATS95,inactive
same,Potency,C2A,inactive
same,Potency,CP185,inactive
same,Potency,CP191,inactive
CC(C)=CCC/C(C)=C/C=C/C(C)=C/C=C/C(C)=C/C=C/C=C(C)/C=C/C=C(C)/C=C/C=C(\C)CCC=C(C)C,outcome,[3],inactive
same,Potency,[4],inactive
same,max response,[5],0.511% (inactive)
same,outcome,[6],inactive
same,Potency,[7],inactive
same,outcome,[8],inactive
same,outcome,[9],inactive
same,"activity, negative = inhibition",[2]; parasite line A,-19% (inactive)
same,"activity, negative = inhibition",[2]; parasite line B,-16% (inactive)
same,Potency,AA1029,inactive
same,Potency,ATS189,inactive
same,Potency,ATS95,inactive
same,Potency,C2A,inactive
same,Potency,CP185,inactive
same,Potency,CP192,inactive
same,Potency,CP194,inactive
C=C1[C@H](CO)[C@@H](O)C[C@@H]1n1cnc2c(=O)[nH]c(N)nc21,Z-AUC,[1],1.7 (inactive)
same,Z-AUC,[1]; [10],1.15
same,Z-AUC,[1]; measured here: PEO4 Z-AUC,1.37
Oc1cccc(O)c1O,outcome,[3],inactive
same,Potency,[4],inactive
same,max response,[5],-3.78% (inactive)
same,outcome,[6],inactive
same,Potency,[7],inactive
same,outcome,[8],inactive
same,outcome,[9],inactive
same,"activity, negative = inhibition",[2]; parasite line A,-26.1% (inactive)
same,"activity, negative = inhibition",[2]; parasite line B,-8.69% (inactive)
same,Potency,AA1029,inactive
same,Potency,ATS95,inactive
same,Potency,C2A,inactive
same,Potency,CP185,inactive
CCCCC[C@H](O)/C=C/[C@H]1[C@H](O)CC(=O)[C@@H]1CCCCCCC(=O)O,Z-AUC,[1],-0.83 (inactive)
same,Z-AUC,[1]; [10],-0.667
same,Z-AUC,[1]; measured here: PEO4 Z-AUC,-0.531
CN[C@@H]1[C@@H](O)[C@@H](O[C@@H]2[C@@H](O)[C@H](O[C@H]3O[C@H](CN)[C@@H](O)[C@H](O)[C@H]3O)[C@@H](N)C[C@H]2NC(=O)C(O)CN)OC[C@]1(C)O (stereo partly drawn),Z-AUC,[1],-1.59 (inactive)
same,Z-AUC,[1]; [10],-0.482
same,Z-AUC,[1]; measured here: PEO4 Z-AUC,-1.12
CC1=CCC2CC1C2(C)C (stereo not drawn),outcome,[3],inactive
same,Potency,[4],3.55 µM (active)
same,max response,[5],3.27% (inactive)
same,outcome,[6],inactive
same,Potency,[7],inactive
same,outcome,[8],inactive
same,outcome,[9],inactive
same,"activity, negative = inhibition",[2]; parasite line A,10.5% (inactive)
same,"activity, negative = inhibition",[2]; parasite line B,12.9% (inactive)
same,Potency,3D7,inactive
same,Potency,7G8,inactive
same,Potency,AA1029,inactive
same,Potency,AS120,inactive
same,Potency,ATS189,inactive
same,Potency,ATS95,inactive
same,Potency,C2A,inactive
same,Potency,CP185,inactive
same,Potency,CP191,inactive
same,Potency,CP192,inactive
same,Potency,CP194,inactive
